# Sampled rows, rich in hits. Any-hit rate of the full collection: about 12%.
# BAZ2B block: blocks human BAZ2B; Q9UIF8; AlphaScreen BAZ2B-H3K14Ac peptide displacement; Potency, µM (doses to about 114 µM), for the others: top-dose activity change, negative = inhibition, actives largely listed as inhibitors; 4.4% of 360,000 active; AID 504333; also: % is scaled to controls: 0 for no effect and ±100 for the full control effect; nearly all actives have a fitted effect of over 60% in size
#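 AlphaScreen displacement: compounds (up to 110uM) incubated 30 min at room temperature with a preformed 50 nM BAZ2B/50 nM biotinylated H3K14Ac peptide complex in PBS pH 7.4 with Tween-20. Donor and acceptor beads at 10 ug/mL final added, 20 min light-protected before reading.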
# Sfp inh: Sfp phosphopantetheinyl transferase inhibition; 3.5% of 310,000 active; Potency, µM, without a hit: largest response in the series, negative = inhibition, actives largely listed as inhibitors; Biochemical Sfp PPTase activity, qHTS;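 also: the enzyme is Sfp with the accession as filed and its product quenches rhodamine fluorescence; 0% = enzyme reaction without inhibitor and -100% = no enzyme wells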
#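 Sfp 15 nM + cpd, 15 min RT; start w/ rhodamine-CoA 5 uM, BHQ-2-YbbR 12.5 uM (final); 50 mM Hepes pH 7.6, 10 mM MgCl2, 0.01% NP-40, 0.01% BSA; read 525/598 nm at 0 and 30 min.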
# HP1b chromo inh: blocks HP1-beta chromodomain binding to methylated histone tails; Potency, µM (top dose mostly 114 µM), for the others: at the top dose activity change, negative = inhibition, most hits filed as inhibitors; AID 540317; AlphaScreen HP1-beta / biotin-H3K9me3 peptide binding; 0.56% of 390,000 active; also: nearly all actives have a fitted effect of over 70% in size
# Target sequence (P83916 whole entry, looked up): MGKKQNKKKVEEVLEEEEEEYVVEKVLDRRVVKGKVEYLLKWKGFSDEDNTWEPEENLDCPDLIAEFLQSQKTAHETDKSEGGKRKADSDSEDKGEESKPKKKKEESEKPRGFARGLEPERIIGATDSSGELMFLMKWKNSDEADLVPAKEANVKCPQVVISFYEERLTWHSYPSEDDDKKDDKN
#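 HP1-beta protein (50 nM final) preincubated 30 min at room temperature with biotinylated H3(1-18)K9me3 peptide (50 nM) in PBS pH 7.4, 0.01% Tween-20, then compound added for 30 min. AlphaScreen streptavidin donor/nickel chelate acceptor beads (10 ug/mL final), 30 min dark, luminescence read.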
# JMJD2A Tudor inh: JMJD2A Tudor domain (human) inhibition. Potency, µM (highest dose often 114 µM), inactives show top-dose activity change, negative = inhibition, most hits filed as inhibitors. 4.4% of 390,000 active. AlphaScreen JMJD2A-Tudor / H3K4me3 peptide binding. O75164. AID 504339; also: % is scaled to controls: 0 for no effect and ±100 for the full control effect; nearly all actives have a fitted effect of over 50% in size
# G9a inh: blocks human histone lysine methyltransferase G9a. G9a H3K9 monomethylation, AlphaScreen, 2 h. 8.8% of 350,000 active. Q96KQ7. Potency, µM (top dose mostly 102 µM), inactives show at the highest dose activity, negative = inhibition, most hits filed as inhibitors; also: % is scaled to controls: 0 for no effect and ±100 for the full control effect; nearly all actives have a fitted effect of over 75% in size
# Target sequence (Q96KQ7 913-1193 limits assumed): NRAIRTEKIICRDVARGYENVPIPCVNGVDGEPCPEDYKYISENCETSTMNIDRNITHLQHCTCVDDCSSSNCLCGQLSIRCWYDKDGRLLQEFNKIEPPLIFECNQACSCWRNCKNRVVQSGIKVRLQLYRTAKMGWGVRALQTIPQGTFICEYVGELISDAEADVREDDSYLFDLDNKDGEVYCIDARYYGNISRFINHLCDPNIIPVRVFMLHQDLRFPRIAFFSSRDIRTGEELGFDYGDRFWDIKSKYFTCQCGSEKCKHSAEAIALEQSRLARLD
#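 Methyltransferase reactions run at room temperature for 2 h (20 nM enzyme, 500 nM biotin-H3K9 peptide, 20 uM SAM) after a 15 min compound preincubation; product detected by AlphaScreen beads and anti-H3K9me1 antibody.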
# TDP1 inh: blocks human tyrosyl-DNA phosphodiesterase 1. recombinant TDP1, AlphaScreen DNA substrate cleavage. 0.28% of 350,000 active. Potency, µM (top dose mostly 130 µM), for inactives: at the top dose activity change, negative = inhibition, usual class: inhibitors; also: % is scaled to controls: 0 for no effect and ±100 for the full control effect; nearly all actives have a fitted effect of over 40% in size
#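 Here, a 5' biotin and 3' phosphotyrosine-FITC DNA oligonucleotide reports Tdp1 activity: intact substrate bridges AlphaScreen beads, while cleavage leaves a 3' phosphate and drops signal. All incubations at room temperature.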
# * = called active by the depositor; ? = inconclusive; · = no result given; [ ] = dose if it differs, or a comment. Calls follow the shape of the dose curve; as a rule, active = well fitted curve in the direction sought with a large enough effect; inconclusive = small, poorly fitted or top-dose-only effect, or another doubt; inactive = no such curve, though single readings can be large; an effect the other way counts as inactive or inconclusive. Potency is read from the fitted curve at half-maximal effect.
SMILES,BAZ2B block,Sfp inh,HP1b chromo inh,JMJD2A Tudor inh,G9a inh,TDP1 inh
Cc1cccc(/C=C2\CCC(=C3SCCCS3)C2=O)c1,10µM*,-15.0%,15.8µM*,44.7µM*,50.1µM*,7.0%
O=C(CSc1ccc2nnc(-c3ccc(Cl)cc3)n2n1)N1CCCc2ccccc21,26.8%,-6.0%,24.8%,-20.9%,31.6µM*,5.7%
Cc1cc(-c2ccc(F)cc2)nc2cc(C(N)=O)nn12,-6.8%,-22.7%,-1.9%,-26.7%,56.2µM*,6.6%
CC(=O)Oc1ccc(/C=N/NS(=O)(=O)c2ccc(C)cc2)c(OC(C)=O)c1,-22.4%,5.1%,28.6%,-19.7%,39.8µM*,-9.4%
c1ccc2ncccc2c1,·,·,19.3%,-18.4%,·,0.8%
Clc1ccc(-c2csc(=Nc3ccccc3)n2Cc2ccc3c(c2)OCO3)cc1,?,·,?,?,12.6µM*,-9.7%
COc1ccc(-c2cc(C(=O)Nc3ccc(S(=O)(=O)Nc4onc(C)c4C)cc3)c3ccccc3n2)cc1OC,?,-23.7%,13.1%[57 µM],-13.5%,·,-2.6%
O=C(NNC(=S)NC(=O)c1ccc(Br)cc1)c1cccc([N+](=O)[O-])c1,7.0%,-5.9%,19.9%,-25.2%,35.5µM*,·
O=C(CCN1C(=O)/C(=C/c2ccc(F)cc2)SC1=S)N[C@@H](CO)Cc1ccccc1,-23.5%,4.3%,34.9%,7.8%,6.9%,3.7%
CC1Cc2cc(C(=O)O)ccc2O1 (stereo not given),·,8.6%,23.2%,4.0%,6.4%[59 µM],?
Cc1c(CC(=O)O)c(=O)oc2c(C)c3occ(-c4ccc(F)cc4)c3cc12,?,35.5µM*,40.3%,-32.6%,4.7%,·
COc1ccc(NS(=O)(=O)c2ccc(N3CCCC3)c(NC(=S)Nc3ccc(SC(F)F)cc3)c2)cc1,?,17.8µM*,11.2µM*,56.2µM*,?,10.5%
CCOC(=O)CSc1nc2cc(OC)c(OC)cc2cc1C#N,·,·,24.6%[57 µM],-9.2%[57.1 µM],·,-0.3%
O=C(Nc1ccccc1O)C(c1ccccc1)c1ccccc1,-2.2%,17.2%,60.8%,-22.0%,-10.3%[2.33 µM],·
CN1CCN(C(=O)CSc2nnc(COc3ccccc3)o2)CC1,-2.4%,-15.8%,14.5%,-6.0%,39.8µM*,·
CN1Cc2c(N3CCOCC3)nc3sc(C(=O)c4ccccc4)c(N)c3c2CC1(C)C,?,-10.1%,-10.5%,44.7µM*,50.1µM*,8.3%
CCOC(=O)C1CCCCN1C(=O)/C(=C/c1ccc(OC)cc1)c1ccc(OC)c(OC)c1 (stereo not given),·,·,22.4%,-18.1%,·,3.5%
CCOc1ccc(NCc2cccn2-c2nnc(N3CCC(C(=O)NCCCN4C(C)CCCC4C)CC3)s2)cc1 (stereo not given),39.8µM*,-10.6%,-20.5%,56.2µM*,39.8µM*,8.5%
CCOc1cc(CNc2ccc(OC)cc2)cc(Br)c1OCC(=O)NC(C)(C)C,17.8µM*,-14.7%,?,22.4µM*,?,8.3%
Cc1ccc(S(=O)(=O)N2CCOCC2)cc1NC(=O)CSc1nc(N)cc(=O)[nH]1,0.8%,70.8µM*,33.4%,0.0%,·,0.0%
CN1CCN(C2=C(Cl)C(=O)c3ccccc3C2=O)CC1,·,·,?,22.4µM*,·,·
COc1ccc(CCNC(=O)CCc2c(C)nc3cc(-c4ccccc4)nn3c2C)cc1OC,?,·,21.0%,-7.4%,-32.5%[59 µM],3.5%
CC1(C)CC(=O)c2sc(NS(=O)(=O)c3ccc(Cl)cc3)nc2C1,?,9.6%,13.5%,-5.6%,35.5µM*,8.0%
Nc1nc(=S)c2[nH]cnc2[nH]1,-35.6%,-92.0%,4.9%,5.62µM*,2.24µM*,-13.0%[56.1 µM]
Cc1ccc(S(=O)(=O)c2nc(-c3ccccc3)oc2SCC(=O)NCC2CCCO2)cc1 (stereo not given),-3.4%,-3.8%,-2.0%,-30.7%,44.7µM*,0.0%
SMILES,BAZ2B block,Sfp inh,HP1b chromo inh,JMJD2A Tudor inh,G9a inh,TDP1 inh
COC(=O)c1ccc(Cn2cnc3c(N)ncnc32)cc1,·,·,17.3%,-7.6%,·,·
COc1ccc(C(=O)NC(=S)Nc2ccc(N3CCOCC3)cc2)cc1Cl,22.4µM*,-4.9%,?,25.1µM*,25.1µM*,9.5%
CC1(c2ccc([N+](=O)[O-])cc2)NC(=O)NC1=O (stereo not given),-13.0%,8.8%,33.2%,-13.8%,11.1%,4.3%
Cc1ncoc1C(=O)N1CCc2c([nH]c3ccccc23)C1c1ccccc1F (stereo not given),50.1µM*,1.9%,-12.9%,?,39.8µM*,8.3%
COC(=O)c1ccc2c(c1)NC(=O)CS2,-20.2%,-11.8%,-4.0%,-11.3%,39.8µM*,0.0%
CCOC(=O)c1ccc(-n2c(-c3ccco3)nc3ccccc3c2=O)cc1,-27.7%,3.7%,24.6%,-22.5%,-4.5%,7.4%
COC(=O)NC(c1cccs1)C(C(C)=O)C(=O)OC (stereo not given),·,6.4%,·,·,·,0.5%[21 µM]
CCN(CC)C(=O)CC(c1cc(OC)c(OC)c(OC)c1)c1c(O)cc(OC)cc1OC (stereo not given),0.6%,18.9%,35.1%,-20.7%,18.3%[12.7 µM],3.2%
Cc1ccccc1-c1noc(-c2cc(C(C)C)[nH]n2)n1,11.2%,·,66.3%,0.3%,5.3%[59 µM],0.0%
CCOc1ccc(S(=O)(=O)NCCC(=O)NCC2(N3CCCCC3)CCCCC2)cc1,-19.8%,10.9%,19.6%,-11.0%,2.6%,1.7%[56.1 µM]
O=C(CCNC(=O)N1CC(=O)Nc2ccccc21)NCc1cccc(Cl)c1,0.3%,18.8%,38.4%,0.0%,23.6%,0.6%
C=CCOc1c(CCC)cc(CCC)cc1C(N)=O,3.5%,17.4%,-1.6%,-2.4%,1.5%,4.1%
Cc1cc(C)cc(N=c2c([N+](=O)[O-])nn(-c3ccc(Cl)cc3)n2O)c1,?,9.0%,-26.5%,?,?,7.9%
COc1ccccc1N1CC(C(=O)Nc2ccc(C)c(S(=O)(=O)N3CCOCC3)c2)CC1=O (stereo not given),·,·,32.0%,-5.7%,·,0.7%
COC(CN(C(=O)CCl)C(C(=O)NC1CCCCC1)c1ccc(Cl)cc1)OC (stereo not given),9.5%,7.2%,22.2%,-8.5%,-5.9%[59 µM],8.2%
COc1ccc(CCNC(=O)C(NS(=O)(=O)c2ccc3c(c2)CCN3C(C)=O)C(C)C)cc1OC (stereo not given),-19.0%,14.8%,·,·,39.8µM*,-1.1%
Cc1ccc(S(=O)(=O)N2CCN(c3nc(-c4cccs4)nc4ccccc34)CC2)c(C)c1,·,·,41.9%,-7.5%,·,-1.8%
CC1CCCN(C(=O)C2CCN(C(=O)Nc3ccccc3)CC2)C1 (stereo not given),11.6%,·,38.1%,-14.4%,14.8%[59 µM],0.5%
Cc1nn(Cc2noc(C(=O)NCc3ccccn3)n2)c(C)c1Br,-9.0%,-6.9%,41.2%,-6.0%,?,0.6%
